Unmarked numbers belong to inactive results. Inconclusive results are not listed. Activity calls are given as the source filed them. Unless noted, calls follow the shape of the full dose curve.

From PubChem BioAssay (Tox21) come the findings set out here.

The nature of test [1]: Nuclear factor erythroid 2-related factor 2/antioxidant responsive element (Nrf2/ARE) small molecule agonists: qHTS cell viability counter screen in human keratinocytes (AID 1919968; active = well fitted curve in the direction sought with a large enough effect in the repeat runs; an effect the other way counts as inactive or inconclusive; also: nearly all actives have a fitted effect of over 55% in size). Put shortly: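 CellTiter-Fluor fluorescence, read 1 h after reagent, gave viability in the same wells as the ARE-luciferase assay. KeratinoSens cells (1,500/well) had 23 h compound exposure at 37 C/5% CO2 following 5 h plating.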
Background: qHTS replaces the single test concentration by a dilution series.

Test [2] can be described thus: Nuclear factor erythroid 2-related factor 2/antioxidant responsive element (Nrf2/ARE) small molecule agonists: luciferase reporter gene qHTS assay in human keratinocytes (AID 1919969). Also: nearly all actives have a fitted effect of over 35% in size.
Test [3] deals with KiSS-1 receptor (Homo sapiens) (UniProt Q969F8). As to the kind of experiment: Human kisspeptin (KISS1R) small molecule agonists, calcium flux assay in KISS1R-HEK293 cells (AID 1920064; active = well fitted curve in the direction sought with a large enough effect in the repeat runs; an effect the other way counts as inactive or inconclusive). Put shortly: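 Agonist mode: intracellular calcium rise tracked at 1 s intervals over 3 min (480/540 nm) immediately after compound addition to dye-loaded KISS1R-HEK293 stable cells. Each compound tested at 15 concentrations in triplicate.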
In general terms: Calcium flux is commonly read through the fluorescence of an indicator in the cells.

Test [4] can be described thus: G protein-coupled receptor (GPCR) small molecule agonists, calcium flux assay: HEK293 wild type cell line counter screen (AID 1920065). Summed up: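 Calcium flux counter screen: compound added in agonist mode at 15 concentrations in triplicate to dye-loaded parental HEK293 cells. Fluorescence (480/540) read kinetically for 3 min; ATP served as positive control.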
Test [5] is described as follows: p53 small molecule agonists, cell-based qHTS assay with rat liver microsomes (AID 1963578). Put shortly:
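Read-out is beta-lactamase reporter fluorescence (LiveBLAzer, 2 h, room temperature, dark) in p53RE-bla cells treated 16 h at 37 C with compound, rat liver microsomes and NADPH, both 0.5 mg/mL final.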

Test [6] in a line: p53 small molecule agonists, cell-based qHTS assay with rat liver microsomes: qHTS cell viability counter screen (AID 1963580). Also: nearly all actives have a fitted effect of over 45% in size. Summed up: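 Rat liver microsome (0.5 mg/mL final) and NADPH (0.5 mg/mL final) co-incubation with compounds for 16 h at 37 C on HCT-116 p53RE-bla cells; cytotoxicity taken from intracellular ATP luminescence.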
A short description of test [7]: p53 small molecule agonists, cell-based qHTS assay: qHTS cell viability counter screen (AID 1963581). Also: nearly all actives have a fitted effect of over 45% in size. Summed up: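 Counter screen read by CellTiter-Glo luminescence (ATP content, 30 min at room temperature), run in the same wells as the beta-lactamase reporter read. HCT-116 p53RE-bla cells saw compounds for 16 h at 37 C.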
The nature of test [8]: cAMP Responsive Elements (CRE) small molecule agonists, cell-based qHTS assay (AID 1963590). Put shortly: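 Agonist mode: compound added to CRE-bla HEK 293T cells (2,000/well, 18 h after plating) for 3 h at 37 C/5% CO2. Reporter activity detected via FRET beta-lactamase substrate, 2 h room-temperature loading.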
Test [9] can be described thus: cAMP Responsive Elements (CRE) small molecule antagonists, cell-based qHTS assay (AID 1963591; active = well fitted inhibition curve with a large enough effect in the signal ratio in the repeat runs, not every such curve was filed as active; the % refers to the signal ratio). Summed up:
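Antagonist mode: compounds are added alongside the adenylyl cyclase activator NKH477 (0.25 uM final) to CRE-bla HEK293T cells for 3 h. LiveBLAzer FRET substrate, 2 h at room temperature, reports bla expression.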

For test [10], the target named is Beta-2 adrenergic receptor (Homo sapiens) (UniProt P07550). As to the kind of experiment: Adrenergic beta2 receptor (ADRB2) small molecule antagonists, cell-based qHTS assay (AID 1963592). Also: series mostly up to about 92 µM; nearly all actives have a fitted effect of over 50% in size. Summed up: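 Assay format: CHO-ADRB2 cells, 18-20hr seeding at 37C/5% CO2, then compound plus 1nM isoproterenol agonist mix for 0.5hr RT. Homogeneous time-resolved fluorescence cAMP detection after 1hr, expressed as 665/615 nm ratio.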

Test [11] addresses D(2) dopamine receptor (Homo sapiens) (UniProt P14416). As to the kind of experiment: Dopamine D2 receptor (DRD2) small molecule antagonists, cell-based qHTS assay (AID 1963595; active = well fitted inhibition curve with a large enough effect in the signal ratio in the repeat runs, with a control signal flat; the % refers to the signal ratio). Put shortly: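 HEK293 cells stably expressing DRD2, preincubated with 0.1 mM Ro20-1724 and compounds 10 min, were stimulated with 200 nM NKH477 plus 12 nM quinpirole for 30 min at room temperature; cAMP measured by HTRF (665/620 nm).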

Test [12] can be described thus: p53 small molecule agonists, cell-based qHTS assay with human liver microsomes (AID 1963577). Summed up:
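Compounds act here after metabolic activation: human liver microsomes and NADPH, both at 0.5 mg/mL final, were co-added to p53RE-bla cells. Incubation ran 16 h at 37 C, followed by LiveBLAzer detection.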

Test [13] in a line: p53 small molecule agonists, cell-based qHTS assay with human liver microsomes: qHTS cell viability counter screen (AID 1963579). Also: nearly all actives have a fitted effect of over 45% in size. Summed up: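 Cells carrying the p53 response-element beta-lactamase reporter are treated for 16 h at 37 C with test compounds in the presence of human liver microsomes and NADPH (both 0.5 mg/mL final); ATP-based CellTiter-Glo luminescence then reports viability.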

For test [14], the target named is 5-hydroxytryptamine receptor 2A (Homo sapiens) (UniProt P28223). As to the kind of experiment: 5-hydroxytryptamine receptor 2A (HTR2A) small molecule antagonists, cell-based qHTS assay (AID 1963586). Also: nearly all actives have a fitted effect of over 45% in size. Put shortly: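 CHO cells stably expressing human HTR2A were plated for 18 h at 37 C, then loaded with calcium dye for 1 h. Compounds were preincubated 5 min at room temperature before DOI (4 nM solution) was added. Kinetic fluorescence was read for 3 min.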

The target is the same in test [15]. The test is described as follows: 5-hydroxytryptamine receptor 2A (HTR2A) small molecule agonists, cell-based qHTS assay (AID 1963587). Also: nearly all actives have a fitted effect of over 30% in size. Summed up:
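Kinetic calcium-flux fluorescence (2 min, 1 sec intervals) after compound addition in agonist mode. HTR2A-CHO cells were cultured 18 h, then dye-loaded 1 h at 37 C.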

In test [16] the target is Muscarinic acetylcholine receptor M1 (Homo sapiens) (UniProt P11229). The test is described as follows: Cholinergic receptor muscarinic 1 (CHRM1) small molecule antagonists, cell-based qHTS assay (AID 1963588). Also: nearly all actives have a fitted effect of over 40% in size. Also: potency is read from the fitted curve at half-maximal effect. Put shortly:
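Compounds were tested at 15 concentrations in three independent runs. Dye-loaded CHRM1-CHO cells were exposed 5 min at room temperature before stimulation by acetylcholine added at 50nM. Intracellular calcium was read kinetically on FDSS for 3 min.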

The target is the same in test [17]. As to the kind of experiment: Cholinergic receptor muscarinic 1 (CHRM1) small molecule agonists, cell-based qHTS assay (AID 1963589). Also: nearly all actives have a fitted effect of over 35% in size. Summed up: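 Agonist-mode calcium-flux screen: compounds at 15 concentrations, three independent runs, were pin-transferred onto dye-loaded human CHRM1-CHO cells. Fluorescence was then recorded kinetically every second over minutes.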

In test [18] the target is D(2) dopamine receptor (Homo sapiens) (UniProt P14416). The test is described as follows: Dopamine D2 receptor (DRD2) small molecule agonists, cell-based qHTS assay (AID 1963594). Also: nearly all actives have a fitted effect of over 35% in size. Summed up:
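cAMP accumulation in DRD2-HEK293 cells measured by HTRF after 1 h detection; compounds added 10 min before NKH477 (200nM […]) forskolin-analogue stimulation, 30 min at room temperature, with Ro20-1724 present at 0.1 mM final.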

Test [19] deals with Beta-2 adrenergic receptor (Homo sapiens) (UniProt P07550). As to the kind of experiment: Adrenergic beta2 receptor (ADRB2) small molecule agonists, cell-based qHTS assay (AID 1963593).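 Also: CHO cells stably overexpressing human ADRB2.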 Put shortly:
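CHO cells stably over-expressing ADRB2 were plated overnight at 37C, then dosed with compounds plus a stimulation mix containing 100uM IBMX and 25uM Ro-20-1724 for 0.5hr at room temperature. cAMP was measured by HTRF competition, 1hr.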

The nature of test [20]: p53 small molecule agonists, cell-based qHTS assay (AID 1963582; active = well fitted activation curve with a large enough effect in the signal ratio in the repeat runs, not every such curve was filed as active; the % refers to the signal ratio). Put shortly: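 Read-out is beta-lactamase FRET fluorescence after 2 h at room temperature with LiveBLAzer B/G substrate. p53 response element-bla cells were treated 16 h at 37 C with compounds in DMSO, added 5 h after seeding.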

Chain of 5-hydroxytryptamine receptor 2A (Homo sapiens) (P28223 whole entry, looked up): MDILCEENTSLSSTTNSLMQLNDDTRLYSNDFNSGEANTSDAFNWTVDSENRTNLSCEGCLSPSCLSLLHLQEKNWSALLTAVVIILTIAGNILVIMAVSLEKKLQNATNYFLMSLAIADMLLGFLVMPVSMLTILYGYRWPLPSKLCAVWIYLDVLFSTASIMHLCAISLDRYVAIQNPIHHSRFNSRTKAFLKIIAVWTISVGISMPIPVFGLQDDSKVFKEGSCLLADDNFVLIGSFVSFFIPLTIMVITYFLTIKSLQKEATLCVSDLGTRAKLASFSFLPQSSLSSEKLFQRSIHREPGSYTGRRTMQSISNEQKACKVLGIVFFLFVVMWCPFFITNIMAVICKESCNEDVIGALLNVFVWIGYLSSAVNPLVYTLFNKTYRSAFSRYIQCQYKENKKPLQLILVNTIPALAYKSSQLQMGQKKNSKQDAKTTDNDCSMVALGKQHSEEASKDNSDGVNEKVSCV
Chain of Beta-2 adrenergic receptor (Homo sapiens) (P07550 whole entry, looked up): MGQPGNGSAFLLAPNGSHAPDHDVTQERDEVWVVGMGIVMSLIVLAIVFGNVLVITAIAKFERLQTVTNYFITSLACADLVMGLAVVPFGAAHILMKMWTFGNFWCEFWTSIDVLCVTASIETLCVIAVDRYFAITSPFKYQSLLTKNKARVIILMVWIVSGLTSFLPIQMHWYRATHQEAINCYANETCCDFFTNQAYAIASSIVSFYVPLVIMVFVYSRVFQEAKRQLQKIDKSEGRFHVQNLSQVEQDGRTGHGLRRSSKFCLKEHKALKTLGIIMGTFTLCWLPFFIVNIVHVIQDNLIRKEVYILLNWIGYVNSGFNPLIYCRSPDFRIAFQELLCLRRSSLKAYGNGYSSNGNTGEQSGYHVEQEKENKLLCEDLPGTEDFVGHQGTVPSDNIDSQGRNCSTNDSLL
Chain of KiSS-1 receptor (Homo sapiens) (Q969F8 whole entry, looked up): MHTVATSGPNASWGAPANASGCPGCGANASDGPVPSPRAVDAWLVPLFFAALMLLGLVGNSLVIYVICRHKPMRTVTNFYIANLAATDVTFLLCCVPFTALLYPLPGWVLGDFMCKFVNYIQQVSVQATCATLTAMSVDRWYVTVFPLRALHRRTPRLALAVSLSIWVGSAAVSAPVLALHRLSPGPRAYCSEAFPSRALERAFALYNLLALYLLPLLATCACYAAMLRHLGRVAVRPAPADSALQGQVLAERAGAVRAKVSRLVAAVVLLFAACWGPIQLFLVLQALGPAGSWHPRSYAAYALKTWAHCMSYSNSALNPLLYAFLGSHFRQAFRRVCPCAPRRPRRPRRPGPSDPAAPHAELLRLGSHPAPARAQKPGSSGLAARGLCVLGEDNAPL
Chain of D(2) dopamine receptor (Homo sapiens) (P14416 whole entry, looked up): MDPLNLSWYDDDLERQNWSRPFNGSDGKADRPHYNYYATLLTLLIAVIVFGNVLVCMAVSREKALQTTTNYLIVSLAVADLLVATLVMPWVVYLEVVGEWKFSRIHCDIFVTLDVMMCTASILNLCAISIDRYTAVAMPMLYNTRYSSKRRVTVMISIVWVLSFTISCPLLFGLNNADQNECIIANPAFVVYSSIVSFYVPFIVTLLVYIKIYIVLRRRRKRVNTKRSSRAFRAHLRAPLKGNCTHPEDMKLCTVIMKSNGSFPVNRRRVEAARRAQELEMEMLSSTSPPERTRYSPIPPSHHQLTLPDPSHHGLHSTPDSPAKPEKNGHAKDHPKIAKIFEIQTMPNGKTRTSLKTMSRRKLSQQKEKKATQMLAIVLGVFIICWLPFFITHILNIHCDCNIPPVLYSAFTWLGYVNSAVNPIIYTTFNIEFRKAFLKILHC
Chain of Muscarinic acetylcholine receptor M1 (Homo sapiens) (P11229 whole entry, looked up): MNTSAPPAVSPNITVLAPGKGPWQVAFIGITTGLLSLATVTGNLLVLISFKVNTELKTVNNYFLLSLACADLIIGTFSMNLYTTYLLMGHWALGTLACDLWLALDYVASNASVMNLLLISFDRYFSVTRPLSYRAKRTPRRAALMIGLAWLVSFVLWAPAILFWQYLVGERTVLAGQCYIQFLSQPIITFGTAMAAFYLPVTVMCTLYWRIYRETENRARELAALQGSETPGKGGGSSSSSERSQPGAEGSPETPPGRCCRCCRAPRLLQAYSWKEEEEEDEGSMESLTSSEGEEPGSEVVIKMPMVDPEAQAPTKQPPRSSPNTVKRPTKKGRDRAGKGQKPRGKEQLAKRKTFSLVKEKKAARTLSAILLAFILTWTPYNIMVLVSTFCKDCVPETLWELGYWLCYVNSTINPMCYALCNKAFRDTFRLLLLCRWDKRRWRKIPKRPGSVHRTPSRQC

On to `Nc1nc2ccc(OC(F)(F)F)cc2s1`, for which the Potency entry in test [1], in test [2], in test [3], in test [4], in [5] and in [6] was “inactive” each time. In addition, the Potency result in test [7], in [8], in [9], in [10] and in test [11] was “inactive” in each case.
Turning to `Cc1nc(N)nc(N)c1-c1ccc(Cl)c(Cl)c1`, the Potency result in test [1], in test [2], in [3], in test [4], in test [12] and in test [5] was “inactive” each time. Also, the Potency entry in test [13], in test [6], in test [14], in [15], in [17] and in test [8] was “inactive” in each case. For the same compound, the Potency result in [9], in test [10], in [18] and in test [11] was “inactive” each time. Besides, the Potency in test [16] was 7.29 µM (active).
Regarding `CC(S)C(C)S` (configuration not stated), the Potency result in test [1], in test [2], in [3], in [4], in test [5] and in test [13] was “inactive” throughout. The Potency entry in [6], in test [7], in [14], in [17], in [8] and in test [9] was “inactive” each time. The Potency entry in test [10], in test [19], in test [18] and in [11] was “inactive” in each case.
As to `O=S(=O)(O)c1cc(Cl)c(Cl)cc1Cl`, the Potency entry in test [1], in test [2], in [3], in [4], in [12] and in test [5] was “inactive” throughout. Also, the Potency entry in [6], in test [7], in test [20], in test [16], in test [17] and in test [8] was “inactive” in each case. Besides, the Potency entry in [10], in [18] and in [11] was “inactive” throughout.
For `COCc1nnc(-c2ccc[n+]([O-])c2)n1-c1c(Cl)c(Cl)cc2[nH]c(=O)c(=O)[nH]c12`, the Potency result in test [1], in [2], in test [3], in test [4], in test [13] and in [6] was “inactive” throughout. The Potency result in test [7], in test [14], in test [15], in [16], in test [17] and in test [8] was “inactive” in each case. In addition, the Potency result in test [9], in [10], in test [19], in test [18] and in test [11] was “inactive” throughout.
For `Cc1cc(O)c(C(C)C)cc1Cl`, the Potency result in test [1], in test [2], in test [3], in test [4], in test [12] and in test [5] was “inactive” in each case. Also, the Potency result in test [13], in [7], in test [14], in [15], in test [16] and in [17] was “inactive” throughout. Besides, the Potency result in test [8], in test [19], in test [18] and in test [11] was “inactive” in each case.
As to `CCCCC(=O)O[C@]1(C(=O)CO)[C@@H](C)C[C@H]2[C@@H]3CCC4=CC(=O)C=C[C@]4(C)[C@@]3(F)[C@@H](O)C[C@@]21C`, the Potency result in test [1], in test [2], in test [3], in test [4], in [12] and in test [5] was “inactive” each time. Also, the Potency result in test [6], in test [7], in [20], in test [14], in test [16] and in test [17] was “inactive” each time. Also, the Potency entry in [10], in test [18] and in [11] was “inactive” in each case.
